GLP1R ag – qHTS of GLP-1 Receptor Agonists; Potency, µM (highest dose often 45.6 µM), inactives show at the highest dose activation, hits mostly activators; AID 624172, 2012; 380,000 compounds, 0.007% hits; Glucagon-like peptide 1 receptor (Homo sapiens), P43220; HEK293 GLP-1R CRE-luciferase, luminescence, 4-6 h; cells express a hypersensitive GLP-1R form; note: potency is the fitted concentration of half-maximal effect; % of control where 0% means no effect
Target sequence (P43220 whole entry, looked up): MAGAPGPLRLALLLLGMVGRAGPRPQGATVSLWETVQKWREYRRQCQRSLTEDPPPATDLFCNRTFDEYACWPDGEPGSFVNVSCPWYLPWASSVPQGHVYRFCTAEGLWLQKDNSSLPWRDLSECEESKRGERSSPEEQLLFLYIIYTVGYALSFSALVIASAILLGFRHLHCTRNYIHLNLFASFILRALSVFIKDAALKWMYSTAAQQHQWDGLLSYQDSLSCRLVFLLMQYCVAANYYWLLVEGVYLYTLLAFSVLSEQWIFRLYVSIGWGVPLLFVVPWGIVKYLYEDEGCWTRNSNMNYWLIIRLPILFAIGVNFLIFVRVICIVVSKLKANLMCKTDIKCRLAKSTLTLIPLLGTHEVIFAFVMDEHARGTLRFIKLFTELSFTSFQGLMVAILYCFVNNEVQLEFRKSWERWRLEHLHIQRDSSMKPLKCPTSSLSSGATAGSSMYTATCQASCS
TRPML1 agonist – qHTS for Agonists of the Human Mucolipin Transient Receptor Potential 1 (TRPML1); Mucolipin-1 (Homo sapiens), Q9GZU1; TRPML1-expressing cells, Ca2+ dye fluorescence, FDSS; activation, % (no concentration beside the values); 410,000 compounds, 0.12% hits; AID 624414, 2012; in the data active = activation above about 50%; inconclusive = mostly about 30% to 49%; note: 0% is about no effect
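TRPML1-DL cells, Tet-induced overnight (~16 h, 37 degrees C), loaded 45-90 min at room temperature with Ca8 no-wash calcium dye plus quencher. FDSS fluorescence: 10 s baseline, compound pin-transfer, 110 s agonist read, then EC80 54-4 (4uM final) and 110 s antagonist read.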
TRPML1 blocker – qHTS for Inhibitors of the Human Mucolipin Transient Receptor Potential 1 (TRPML1); Mucolipin-1 (Homo sapiens), Q9GZU1; TRPML1-inducible cells, Ca2+ dye fluorescence, FDSS; active compounds read low; inhibition of EC80 agonist-evoked calcium signal; activity change, negative = inhibition, % (no concentration beside the values); 390,000 compounds, 0.02% hits; in the data active = activity change below about -50%; inconclusive = between about -30% and that limit;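 note: stimulus is agonist 54-4 at its EC80 concentration; % is set by controls: 0 for no effect and ±100 for the full control effect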
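Tet-induced TRPML1-DL cells loaded with Ca8 no-wash calcium dye were read kinetically on FDSS. Compound addition was followed by EC80 agonist 54-4 (4 uM final); inhibition was read over 110 s.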
GLP1R cytotox – qHTS of GLP-1 Receptor Inverse Agonists: Cytotox Screen | HEK293 cAMP-luciferase reporter cells, luminescence, 24 h | Potency, µM (series often up to 38.3 µM), for inactives: top-dose activity change, negative = inhibition, usual class: inhibitors | 410,000 compounds, 0.13% hits;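 note: loss of luciferase light is scored as toxicity; potency is the fitted concentration of half-maximal effect; % is set by controls: 0 for no effect and ±100 for the full control effect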
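1536-well qHTS counterscreen of the MLSMR; 200 cells/uL, 12 h pre-incubation, 23 nL cpd, 24 h at 37 deg C 5% CO2, luciferase detection reagent, 12 min RT, luminescence. Inhibition = undesired.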
GLP-1R inv ag – qHTS of GLP-1 Receptor Inverse Agonists (Inhibition Mode); Glucagon-like peptide 1 receptor (Homo sapiens), P43220; HEK293 GLP-1R CRE-luciferase, luminescence, 24 h; GLP-1R form is constitutively active; Potency, µM (titrated, usually from 38.3 µM), without a hit: at the highest dose activity change, negative = inhibition, hits mostly inhibitors; 410,000 compounds, 1.6% hits; AID 624417, 2012; note: potency is the fitted concentration of half-maximal effect; % is set by controls: 0 for no effect and ±100 for the full control effect; nearly all actives have a fitted effect of over 55% in size
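GLP-1R inverse agonism mode: basal reporter luminescence in engineered HEK293 cells measured after one day of compound exposure at 37 deg C, with a 12 min room-temperature detection step.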
* hit, by the source's call; ? = inconclusive; nt = not tested or not shown. Shown are actives, neighbours in structure and some others; about 1.8% of the full set was active somewhere. Unless noted, calls come from the whole dose curve; as a rule, active = well fitted curve in the direction sought with a large enough effect; inconclusive = small, poorly fitted or top-dose-only effect, or another doubt; inactive = no such curve, though single readings can be large; an effect the other way counts as inactive or inconclusive.

SMILES | GLP1R ag | TRPML1 agonist | TRPML1 blocker | GLP1R cytotox | GLP-1R inv ag
Cc1ccc(C(=O)c2oc3ccccc3c2NC(=O)Cc2coc3cc(C)ccc23)cc1 | nt | 0 | 14 | 0% | -5%
CN(CC(=O)NCCCc1ccccc1)Cc1ccc(Br)cc1 | 1% | 1 | -4 | 0% | ?
Cc1ccc(C(=O)NCC(c2ccco2)N2CCc3ccccc3C2)cc1 (configuration not stated) | 1% | 0 | 18 | 11% | ?
C=CCC[C@@H](Cc1ccc(F)cc1)C(=O)OC[C@H](Cc1c[nH]c2ccccc12)NC(=O)[C@H](CC=C)CC(=O)N(CCO)Cc1ccccc1 | -1% | 0 | 12 | ? | 10µM*
COc1ccc(/C=C2/CCC(CN3CCOCC3)C2=O)cc1 (configuration not stated) | -17% | 4 | 5 | 5µM* | 5.6µM*
CCOc1ccc(CNC(=O)C2CCN(Cc3cc4ccccc4n3Cc3ccccc3C)CC2)cc1 | nt | 4 | 1 | 6% | 7.1µM*
Cc1nc(-c2cccc(NC(=O)c3ccco3)c2)cs1 | 12% | 1 | 11 | -6% | 8%
CCN(CC)c1ccc2cc(S(=O)(=O)c3ccc(Cl)cc3)c(=O)oc2c1 | 10% | 17 | -4 | 320% | 10µM*
COc1ccccc1C(CNC(=O)CCNS(=O)(=O)c1ccc(Br)cc1)N1CCCC1 (configuration not stated) | 8% | 1 | 5 | -14% | 10µM*
CCOc1ccccc1N(CC(=O)NC1CCCCC1)C(=O)c1nsc(Cl)c1Cl | 15% | 2 | 5 | 2% | 10µM*
Cc1cccc(OCC(=O)NCc2ccccc2)c1 | 4% | -1 | -7 | 8% | -5%
CC(=O)Nc1ccc(NC(=O)COC(=O)c2ccccc2OCc2cccc(Br)c2)cc1 | nt | 0 | nt | nt | nt
Cc1ccc(CNc2cc(C)nc3nc(-c4cccc(C)c4)nn23)cc1 | 0% | 5 | -3 | 3% | ?
CC(C)CCn1c(=O)c2ccccc2c2ccccc2c1=O | -12% | 1 | 17 | -14% | 10µM*
Cc1cc(-c2ccc(C)c(S(=O)(=O)Nc3ccccc3C(F)(F)F)c2)on1 | nt | 1 | -13 | -11% | ?
Cc1cccc(-c2nc(C)c(CCNC(=O)C(=O)Nc3ccc(C)c(C)c3)s2)c1 | 4% | 5 | 31 | -3% | 4%
CCc1nn2c(-c3ccccc3OC)ccnc2c1-c1ccccc1 | 0% | 2 | 3 | 2% | 10µM*
O=C(NNc1ccccc1)/C(=C\c1cccnc1)NC(=O)c1ccccc1 | 8% | 0 | 0 | 0% | 3.5µM*
CN(/N=C/c1cc(Cl)cc(Cl)c1O)c1c(Cl)cccc1[N+](=O)[O-] | 9% | 1 | -10 | -2% | 8.9µM*
COc1cccc(C(=O)Nc2nnc(-c3ccc(F)cc3)o2)c1 | -3% | -1 | 6 | 2% | ?
COc1ccc2ccccc2c1CN1CCN(C(=O)c2ccco2)CC1 | 7% | -1 | -8 | ? | ?
Fc1cccc(Cn2cc(C(=S)N3CCCCC3)c3ccccc32)c1 | 1% | 2 | 42 | 4% | 7.9µM*
Cn1ncc2c(Nc3cccc(Cl)c3)nc(Nc3cccc(Cl)c3)nc21 | 6% | 3 | 24 | -29% | 11µM*
CCOc1ccc(OCc2ccc(C(=O)NN=Cc3ccc[nH]3)cc2)cc1 | -17% | 0 | 0 | 2.2µM* | ?
C=CCN1C(=O)C(CC(=O)Nc2ccc(OCCC)cc2)N(CCCN2CCN(Cc3ccccc3)CC2)C1=S (configuration not stated) | 0% | 1 | -16 | ? | 2.5µM*
SMILES | GLP1R ag | TRPML1 agonist | TRPML1 blocker | GLP1R cytotox | GLP-1R inv ag
O=C(NC1(Cc2ccccc2)CCN(CCCc2ccccc2)C1=O)c1ccccc1 (configuration not stated) | 7% | 2 | -28 | -16% | 11µM*
CC1=NN(C(=O)COc2ccccc2C)C(O)(c2ccc(Cl)cc2)C1 (configuration not stated) | -5% | 1 | 9 | ? | 10µM*
COc1ccccc1OC(C)C(=O)Nc1ccc(-c2nc3ccccc3s2)cc1 (configuration not stated) | nt | -1 | -9 | -2% | 13%
CCCN(CCC)c1nc(N)nc(-c2cc(Cl)ccc2OC)n1 | 22% | 0 | -7 | -18% | 8.9µM*
CCCOc1ccc(C2c3c(-c4ccccc4O)n[nH]c3C(=O)N2CCc2ccccc2)cc1OCC (configuration not stated) | nt | 2 | 15 | -13% | ?
CCOC(=O)C1Nc2ccc(OC(F)(F)F)cc2C2C=CCC12 (configuration not stated) | -2% | 0 | -23 | 3% | 5%
Cc1ccc(Cl)cc1N1CCN(S(=O)(=O)c2ccc3c(c2)OCCO3)CC1 | 0% | 2 | 30 | 11% | 10µM*
C=CCNC(=O)c1onc(CSc2cccc(Cl)c2)c1C(=O)O | -5% | -1 | 8 | 0% | ?
CC(C)C(=O)Nc1nc2c(ncn2[C@H]2CC(O)[C@@H](CO)O2)c(=O)[nH]1 (some centres not stated) | nt | 0 | nt | nt | nt
CC1=CC(C)C(/C=N/N=C(N)N)C(C)C1 (configuration not stated) | -1% | 5 | -17 | 11% | 8.9µM*
CCCn1cc(S(=O)(=O)c2cccc(Cl)c2)c(=O)c2cc(F)c(N3CCCC3)cc21 | nt | 1 | 13 | -1% | 4%
CC1CCN(CC(O)COC2CC(C)CCC2C(C)C)CC1 (configuration not stated) | -1% | 1 | 12 | ? | -22%
COc1cccc(-c2cc(C(=O)NCc3ccccc3)[nH]n2)c1 | nt | 0 | 5 | 0% | -25%
O=C1CC(c2ccccc2)Sc2ccccc2N1Cc1ccccc1F (configuration not stated) | -1% | 6 | 53 | -7% | 10µM*
COC(=O)c1ccc(NC(=O)CC2C(=O)N(c3ccc(F)cc3)C(=O)N2Cc2ccc(OC)cc2)cc1 (configuration not stated) | nt | 2 | 4 | 2% | 9%
COc1ccc(C2=NC3(CCCCCC3)N(CC(=O)Nc3cccc(Cl)c3)C2=O)cc1 | nt | 3 | ? | -26% | 11µM*
CC(C)(C)c1ccc(C(=O)Nc2onc3c2CCCC3)cc1 | nt | ? | -2 | -8% | ?
CCOc1ccc(NC(=O)C2C3CCC4C(CCC32)C4(Cl)Cl)cc1 (configuration not stated) | -4% | 1 | 15 | -23% | 7.1µM*
COc1cc(SC)ccc1C(=O)Nc1ncc(C)s1 | -16% | 1 | 20 | -14% | 10µM*

Screening results (PubChem BioAssay)
